# Results taken from the supplement of paper PMC4022240.
# ± gives the standard deviation.
# T1: HaloTag-ATRX ADD domain (163-292)
# T1 chain: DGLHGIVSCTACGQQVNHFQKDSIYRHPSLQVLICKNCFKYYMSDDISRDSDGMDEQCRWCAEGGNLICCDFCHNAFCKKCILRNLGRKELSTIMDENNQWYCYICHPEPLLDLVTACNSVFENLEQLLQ
# B1: H3 30-42 P A T G G V Kme Kme3 P H R Y R (peptide)
# chain: PATGGVKKPHRYR
# B2: H3 30-42 P A T G G V Kme Kme P H R Y R (peptide)
# chain: PATGGVKKPHRYR
# B3: H3 30-42 P A T G G V Kme2 K P H R Y R (peptide)
# chain: PATGGVKKPHRYR
# B4: H3 30-42 P A T G G V Kme2 Kme2 P H R Y R (peptide)
# chain: PATGGVKKPHRYR
# B5: H3 30-42 P A T G G V Kme Kme2 P H R Y R (peptide)
# chain: PATGGVKKPHRYR
# B6: H3 30-42 P A T G G V Kme2 Kme P H R Y R (peptide)
# chain: PATGGVKKPHRYR
# B7: H3 30-42 P A T G G V Kme3 Kac P H R Y R (peptide)
# chain: PATGGVKKPHRYR
# B8: H3 30-42 P A T G G V Kme2 Kac P H R Y R (peptide)
# chain: PATGGVKKPHRYR
# B9: H3 30-42 P A T G G V Kme2 Kme3 P H R Y R (peptide)
# chain: PATGGVKKPHRYR
# B10: H3 30-42 P A T G G V Kme3 K P H R Y R (peptide)
# chain: PATGGVKKPHRYR
# Tests used:
# Test in all cases: peptide microarray binding signal (635 nm), min-max normalized on array (fraction of array maximum); higher = stronger binding
# Conditions in all cases: peptide region: H3 30-42
# [1] = target: T1, HaloTag-ATRX ADD domain (163-292)
# Summary of the method: (§1)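 An Axon GenePix 4000B scanned the arrays at 635 nm for signal and at 532 nm to catch misprints. Those arrays held histone 13-mer peptide–cellulose conjugates printed in triplicate on nitrocellulose with a Cy3 tracer, blocked overnight at 4°C and probed for 1 h at 4°C with biotin-labelled HaloTag reader fusions (10 nM to 1 μM) plus streptavidin-Alexa Fluor 647 or with rabbit histone antibodies (1:10,000 to 1:2,000) plus anti-rabbit Alexa 647. Each binding signal is a triplicate-spot mean intensity, scaled min-max within its library.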
# [2] = target: HaloTag-ING2 PHD (mouse Ing2 200-280)
# Summary of the method: as §1
# [3] = target: anti-H3K4me3 antibody ab8580
# Summary of the method: as §1
# [4] = target: anti-H3K9me3 antibody ab8898
# Summary of the method: as §1
# [5] = peptide modifications: H3K36me1 H3K37me3, binder concentration: 1:2,000 dilution
# [6] = peptide modifications: H3K36me1 H3K37me3, binder concentration: 1:10,000 dilution
# [7] = peptide modifications: H3K36me1 H3K37me1, binder concentration: 1:2,000 dilution
# [8] = peptide modifications: H3K36me1 H3K37me1, binder concentration: 1:10,000 dilution
# [9] = peptide modifications: H3K36me2, binder concentration: 1:2,000 dilution
# [10] = peptide modifications: H3K36me2, binder concentration: 1:10,000 dilution
# [11] = peptide modifications: H3K36me2 H3K37me2, binder concentration: 1:2,000 dilution
# [12] = peptide modifications: H3K36me2 H3K37me2, binder concentration: 1:10,000 dilution
# [13] = peptide modifications: H3K36me1 H3K37me2, binder concentration: 1:2,000 dilution
# [14] = peptide modifications: H3K36me1 H3K37me2, binder concentration: 1:10,000 dilution
# [15] = peptide modifications: H3K36me2 H3K37me1, binder concentration: 1:2,000 dilution
# [16] = peptide modifications: H3K36me2 H3K37me1, binder concentration: 1:10,000 dilution
# [17] = peptide modifications: H3K36me3 H3K37ac, binder concentration: 1:2,000 dilution
# [18] = peptide modifications: H3K36me3 H3K37ac, binder concentration: 1:10,000 dilution
# [19] = peptide modifications: H3K36me2 H3K37ac, binder concentration: 1:2,000 dilution
# [20] = peptide modifications: H3K36me2 H3K37ac, binder concentration: 1:10,000 dilution
# [21] = peptide modifications: H3K36me2 H3K37me3, binder concentration: 1:2,000 dilution
# [22] = peptide modifications: H3K36me2 H3K37me3, binder concentration: 1:10,000 dilution
# [23] = peptide modifications: H3K36me3, binder concentration: 1:2,000 dilution
# [24] = peptide modifications: H3K36me3, binder concentration: 1:10,000 dilution
binder,measurement,setting,value
B1,peptide microarray binding signal,"[1]; peptide modifications: H3K36me1 H3K37me3, binder concentration: 50 nM",0.00135 ± 1.7e-05
same,peptide microarray binding signal,"[1]; peptide modifications: H3K36me1 H3K37me3, binder concentration: 500 nM",0.00229 ± 8.8e-05
same,peptide microarray binding signal,"[2]; peptide modifications: H3K36me1 H3K37me3, binder concentration: 10 nM",0.00203 ± 8.9e-05
same,peptide microarray binding signal,"[2]; peptide modifications: H3K36me1 H3K37me3, binder concentration: 100 nM",0.00191 ± 0.00013
same,peptide microarray binding signal,[3]; [5],0.000359 ± 2.1e-05
same,peptide microarray binding signal,[3]; [6],0.000514 ± 1.1e-05
same,peptide microarray binding signal,[4]; [5],0.0008 ± 8.7e-05
same,peptide microarray binding signal,[4]; [6],0.000807 ± 1.5e-05
B2,peptide microarray binding signal,"[1]; peptide modifications: H3K36me1 H3K37me1, binder concentration: 50 nM",0.00245 ± 4.3e-05
same,peptide microarray binding signal,"[1]; peptide modifications: H3K36me1 H3K37me1, binder concentration: 500 nM",0.0039 ± 0.00015
same,peptide microarray binding signal,"[2]; peptide modifications: H3K36me1 H3K37me1, binder concentration: 10 nM",0.00424 ± 0.00021
same,peptide microarray binding signal,"[2]; peptide modifications: H3K36me1 H3K37me1, binder concentration: 100 nM",0.000496 ± 9.7e-06
same,peptide microarray binding signal,[3]; [7],0.000189 ± 2e-06
same,peptide microarray binding signal,[3]; [8],0.00559 ± 0.0011
same,peptide microarray binding signal,[4]; [7],0.00157 ± 0.00052
same,peptide microarray binding signal,[4]; [8],0.00254 ± 0.00014
B3,peptide microarray binding signal,"[1]; peptide modifications: H3K36me2, binder concentration: 50 nM",0.00417 ± 0.0002
same,peptide microarray binding signal,"[1]; peptide modifications: H3K36me2, binder concentration: 500 nM",0.00919 ± 0.00057
same,peptide microarray binding signal,"[2]; peptide modifications: H3K36me2, binder concentration: 10 nM",0.0135 ± 0.0016
same,peptide microarray binding signal,"[2]; peptide modifications: H3K36me2, binder concentration: 100 nM",0.0203 ± 0.0023
same,peptide microarray binding signal,[3]; [9],0.0031 ± 0.00053
same,peptide microarray binding signal,[3]; [10],0.00377 ± 0.00013
same,peptide microarray binding signal,[4]; [9],0.00305 ± 0.00012
same,peptide microarray binding signal,[4]; [10],0.00271 ± 7.1e-05
B4,peptide microarray binding signal,"[1]; peptide modifications: H3K36me2 H3K37me2, binder concentration: 50 nM",0.00185 ± 1.5e-05
same,peptide microarray binding signal,"[1]; peptide modifications: H3K36me2 H3K37me2, binder concentration: 500 nM",0.00476 ± 0.00025
same,peptide microarray binding signal,"[2]; peptide modifications: H3K36me2 H3K37me2, binder concentration: 10 nM",0.00501 ± 0.00021
same,peptide microarray binding signal,"[2]; peptide modifications: H3K36me2 H3K37me2, binder concentration: 100 nM",0.00227 ± 0.00036
same,peptide microarray binding signal,[3]; [11],0.000396 ± 7e-06
same,peptide microarray binding signal,[3]; [12],0.000799 ± 5.8e-05
same,peptide microarray binding signal,[4]; [11],0.00267 ± 8.5e-05
same,peptide microarray binding signal,[4]; [12],0.00104 ± 2.8e-05
B5,peptide microarray binding signal,"[1]; peptide modifications: H3K36me1 H3K37me2, binder concentration: 50 nM",0.00241 ± 8.1e-05
same,peptide microarray binding signal,"[1]; peptide modifications: H3K36me1 H3K37me2, binder concentration: 500 nM",0.00529 ± 0.00037
same,peptide microarray binding signal,"[2]; peptide modifications: H3K36me1 H3K37me2, binder concentration: 10 nM",0.00442 ± 0.00037
same,peptide microarray binding signal,"[2]; peptide modifications: H3K36me1 H3K37me2, binder concentration: 100 nM",0.00709 ± 0.0016
same,peptide microarray binding signal,[3]; [13],0.000245 ± 5.2e-06
same,peptide microarray binding signal,[3]; [14],0.000571 ± 1.1e-05
same,peptide microarray binding signal,[4]; [13],0.00337 ± 0.0001
same,peptide microarray binding signal,[4]; [14],0.000865 ± 2.4e-05
B6,peptide microarray binding signal,"[1]; peptide modifications: H3K36me2 H3K37me1, binder concentration: 50 nM",0.00476 ± 8.1e-05
same,peptide microarray binding signal,"[1]; peptide modifications: H3K36me2 H3K37me1, binder concentration: 500 nM",0.0141 ± 0.0045
same,peptide microarray binding signal,"[2]; peptide modifications: H3K36me2 H3K37me1, binder concentration: 10 nM",0.00913 ± 0.0015
same,peptide microarray binding signal,"[2]; peptide modifications: H3K36me2 H3K37me1, binder concentration: 100 nM",0.00376 ± 0.0011
same,peptide microarray binding signal,[3]; [15],0.000774 ± 0.00022
same,peptide microarray binding signal,[3]; [16],0.00622 ± 0.002
same,peptide microarray binding signal,[4]; [15],0.00214 ± 0.00062
same,peptide microarray binding signal,[4]; [16],0.00208 ± 0.00019
B7,peptide microarray binding signal,"[1]; peptide modifications: H3K36me3 H3K37ac, binder concentration: 50 nM",0.00197 ± 6.4e-05
same,peptide microarray binding signal,"[1]; peptide modifications: H3K36me3 H3K37ac, binder concentration: 500 nM",0.00643 ± 0.0006
same,peptide microarray binding signal,"[2]; peptide modifications: H3K36me3 H3K37ac, binder concentration: 10 nM",0.00603 ± 7.6e-05
same,peptide microarray binding signal,"[2]; peptide modifications: H3K36me3 H3K37ac, binder concentration: 100 nM",0.00128 ± 0.00011
same,peptide microarray binding signal,[3]; [17],0.000566 ± 6.2e-05
same,peptide microarray binding signal,[3]; [18],0.00856 ± 0.0042
same,peptide microarray binding signal,[4]; [17],0.0143 ± 0.0012
same,peptide microarray binding signal,[4]; [18],0.00617 ± 0.0014
B8,peptide microarray binding signal,"[1]; peptide modifications: H3K36me2 H3K37ac, binder concentration: 50 nM",0.00094 ± 1.9e-05
same,peptide microarray binding signal,"[1]; peptide modifications: H3K36me2 H3K37ac, binder concentration: 500 nM",0.000857 ± 1.5e-05
same,peptide microarray binding signal,"[2]; peptide modifications: H3K36me2 H3K37ac, binder concentration: 10 nM",0.0544 ± 0.07
same,peptide microarray binding signal,"[2]; peptide modifications: H3K36me2 H3K37ac, binder concentration: 100 nM",0.00354 ± 0.00098
same,peptide microarray binding signal,[3]; [19],0.000529 ± 1.4e-05
same,peptide microarray binding signal,[3]; [20],0.000685 ± 4.7e-05
same,peptide microarray binding signal,[4]; [19],0.000438 ± 1.5e-05
same,peptide microarray binding signal,[4]; [20],0.000461 ± 8.7e-06
B9,peptide microarray binding signal,"[1]; peptide modifications: H3K36me2 H3K37me3, binder concentration: 50 nM",0.00266 ± 7.1e-05
same,peptide microarray binding signal,"[1]; peptide modifications: H3K36me2 H3K37me3, binder concentration: 500 nM",0.00343 ± 0.00019
same,peptide microarray binding signal,"[2]; peptide modifications: H3K36me2 H3K37me3, binder concentration: 10 nM",0.00298 ± 6.6e-05
same,peptide microarray binding signal,"[2]; peptide modifications: H3K36me2 H3K37me3, binder concentration: 100 nM",0.00454 ± 0.00042
same,peptide microarray binding signal,[3]; [21],0.0016 ± 0.00015
same,peptide microarray binding signal,[3]; [22],0.00126 ± 3.7e-05
same,peptide microarray binding signal,[4]; [21],0.00429 ± 0.0012
same,peptide microarray binding signal,[4]; [22],0.00133 ± 4e-05
B10,peptide microarray binding signal,"[1]; peptide modifications: H3K36me3, binder concentration: 50 nM",0.00574 ± 0.00018
same,peptide microarray binding signal,"[1]; peptide modifications: H3K36me3, binder concentration: 500 nM",0.007429 ± 7.1e-05
same,peptide microarray binding signal,"[2]; peptide modifications: H3K36me3, binder concentration: 10 nM",0.0195 ± 0.00025
same,peptide microarray binding signal,"[2]; peptide modifications: H3K36me3, binder concentration: 100 nM",0.02445 ± 0.00017
same,peptide microarray binding signal,[3]; [23],0.00383 ± 0.00027
same,peptide microarray binding signal,[3]; [24],0.00468 ± 0.00012
same,peptide microarray binding signal,[4]; [23],0.0031 ± 0.00028
same,peptide microarray binding signal,[4]; [24],0.00219
